# The list is not random: actives were taken first. Their share in the collection is about 2.4%.
# D2 PAM-1 – positively modulates the human D2 dopamine receptor allosterically | P14416 | HEK293 T-REx D2, calcium flux, EC20 dopamine potentiation | potentiation, % at 10 µM | 340,000 compounds, 0.34% hits | AID 485347;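 active = potentiation over 3 SD above the plate norm, cut at about 30% in these data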; also: 0% is about no effect
# Target sequence (P14416 whole entry, looked up): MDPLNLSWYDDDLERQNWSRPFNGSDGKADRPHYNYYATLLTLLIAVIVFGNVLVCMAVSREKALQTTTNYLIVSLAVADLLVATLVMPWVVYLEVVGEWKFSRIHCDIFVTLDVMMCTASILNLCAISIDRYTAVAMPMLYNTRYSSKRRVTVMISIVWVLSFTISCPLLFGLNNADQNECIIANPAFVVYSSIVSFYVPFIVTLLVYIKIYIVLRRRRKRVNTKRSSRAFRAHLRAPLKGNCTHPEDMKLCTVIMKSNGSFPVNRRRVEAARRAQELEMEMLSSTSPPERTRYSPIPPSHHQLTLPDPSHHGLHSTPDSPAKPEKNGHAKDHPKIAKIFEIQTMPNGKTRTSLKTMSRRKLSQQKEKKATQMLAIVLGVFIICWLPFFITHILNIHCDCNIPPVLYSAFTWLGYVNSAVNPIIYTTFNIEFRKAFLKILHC
#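 Tetracycline-induced Hek293 Trex D2 cells, force-coupled to calcium, loaded with no-wash calcium dye. Compound added with 180 s kinetic read for agonism, then EC20 dopamine and a further 180 s read for potentiation.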
# D2 ag-1 – D2 dopamine receptor (human) agonism; P14416; HEK293 T-REx D2 cells, calcium flux agonist mode; activation, % at 2 µM; 340,000 compounds, 0.53% hits; AID 485358;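 active = activation over 3 SD above normal in the single-dose calcium agonist read, cut at about 30% in these data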; also: 0% is about no effect
#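 Agonism is scored from calcium flux in a force-coupled, inducible HEK293 cell line expressing D2, read kinetically for 180 s after compound addition against dopamine controls.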
# D2 PAM-2 – potentiates the human D2 dopamine receptor allosterically. P14416. DiscoveRx D2 beta-arrestin cells, luminescence, 90 min; 100% = 57 uM dopamine signal. potentiation, % (concentration not given with the values). 360,000 compounds, 0.23% hits; in the data active = potentiation above about 50%; inconclusive = mostly about 30% to 49%
#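 PathHunter beta-arrestin assay in DiscoveRx D2 cells. Compounds were added with an EC20 of dopamine (50 nM final) for 90 min at 37 deg C. Luminescence was read 1 h after detection reagent, with 57 uM dopamine as the EC100 control.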
# D2 antagonist – antagonists of human D2 dopamine receptor | AID 485344 | 340,000 compounds, 2% hits | inhibition, % at 10 µM | HEK293 TREx D2 cells, calcium flux, dopamine EC80; in the data active = inhibition above about 30%; inactive = below that, where a call was filed; also: 0% is about no effect
#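 Cells plated overnight at 30 C with tetracycline; no-wash calcium dye, 30–90 min RT; 10 s baseline; compound pinned; 180 s read; EC80 dopamine added; another 180 s read.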
# D2 ag-2 – activates the human D2 dopamine receptor; P14416; DiscoveRx PathHunter D2 beta-arrestin, luminescence, 90 min; 100% = 57 uM dopamine signal; activation, % (test concentration not listed); 360,000 compounds, 0.084% hits; AID 624465; in the data active = activation above about 40%; inconclusive = between about 15% and that limit
#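 DiscoveRx PathHunter D2 beta-arrestin cells (2,100/well) attached overnight, then compound-stimulated 90 min at 37 C in HBSS/10 mM HEPES/0.1% Tween-20 buffer; beta-galactosidase complementation read by luminescence after 1 h at ambient temperature. Dopamine 57 uM final (EC100) as control.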
# D3 ag – activates human D3 dopamine receptor beta-arrestin recruitment | shares compounds with D2 ag-1 | DiscoveRx D3 beta-arrestin cells, luminescence, 90 min | Potency, µM (titrated, usually from 76.9 µM), inactives show top-dose activation, hits mostly activators | 2,300 compounds, 4% hits | AID 720506;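 also: potency is read from the fitted curve at half-maximal effect; 100% = dopamine control response; nearly all actives have a fitted effect of over 70% in size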
# D2 ag-3 – D2 receptor agonism, beta-arrestin counterscreen; DiscoveRx PathHunter D2 beta-arrestin, luminescence, 90 min; response scale: percent relative to full dopamine signal; 2,300 compounds, 5.9% hits; shares compounds with D2 ag-1; Potency, µM (highest dose often 76.9 µM), inactives show at the top dose activation, most hits filed as activators; also: potency is read from the fitted curve at half-maximal effect; % of control where 0% means no effect; nearly all actives have a fitted effect of over 70% in size
# * marks the source's active call; other numbers are inactive results; ? = inconclusive; . = not tested or not shown; ! = not confirmed by another sample. Unless noted, calls follow the shape of the dose curve; as a rule, active = well fitted activation curve with a large enough effect; inconclusive = small, poorly fitted or top-dose-only effect; inactive = flat fitted curve, though single readings scatter.
SMILES,D2 PAM-1,D2 ag-1,D2 PAM-2,D2 antagonist,D2 ag-2,D3 ag,D2 ag-3
CC1(C)CCc2cc(CN3CCN(c4ccccn4)CC3)ccc2O1,-21,77*,4,85*,13,16%,?
S=C1SCN(CCc2ccccc2)CN1CCc1ccccc1,.,.,-19,.,-3,.,.
COc1ccc(NC(=O)c2cc(S(=O)(=O)N3CCCCCC3)cn2C)c(OC)c1,5,-1,.,.,.,.,.
Cc1ccc(C(=O)N2CCCC(CCC(=O)N3CCN(c4ccccn4)CC3)C2)cc1 (stereo not drawn),5,0,-7,4,-1,.,.
Cc1ccc2c(c1)[C@H]1[C@H](CO2)[C@H](c2ccccc2)[C@]2(C)C(=O)N(Cc3ccc(Cl)cc3)CC(=O)N12,10,0,-7,-2,-2,-9%,-4%
c1ccc2sc(SCSc3nc4ccccc4s3)nc2c1,-25,32*,0,12,-4,-7%,?
Cc1ccc(S(=O)(=O)N2CCN(C(=O)COC(=O)c3ccc([N+](=O)[O-])o3)CC2)c(C)c1,-5,0,6,13,2,5%,12%
C/C(=N\NC(=O)C12CCC(C)(C(=O)O1)C2(C)C)c1ccccc1O (stereo not drawn),-30,83*,-9,82*,?,?,?
O=C(Nc1ccc(F)cc1)C1CC2CCC1C2 (stereo not drawn),.,.,-4,.,13,-10%,-6%
COc1ccc(-c2nn(CC(=O)Nc3ccc(Cl)c(Cl)c3)c(=O)c3ccccc23)cc1,6,54*,-1,29,-4,-8%,-4%
CCCCc1nnc(SCC(=O)Nc2nccs2)n1C,15,1,8,-6,0,.,.
Cc1ccc(C)c(NC(=O)CCN2CCN(c3ccccc3F)CC2)c1,-16,47*,-16,67*,-5,?,9%
Cc1ccc(C(=O)CCC(=O)OCC(=O)NNC(=O)c2ccc([N+](=O)[O-])cc2)cc1,.,.,28,.,1,0%,5%
Cc1cc(NC(=O)CSc2cn(CCNC(=O)c3ccccc3)c3ccccc23)no1,6,-1,3,3,3,.,.
Cc1cc(Nc2cccc(Cl)c2)nc2ccc(NC(=O)c3ccc(F)cc3Cl)cc12,3,1,.,.,.,.,.
CCN(CC)C(=O)c1[nH]cnc1C(=O)N[C@@H](C)C(=O)OC(C)(C)C,-8,5,-11,29,-3,-5%,-4%
O=[N+]([O-])c1cc(/C=N/N/C(=N/c2ccccn2)c2ccccn2)ccc1O,-9,29,-23,-6,-2,-25%,-13%
O=C(Nc1nnc(S(=O)(=O)N2CCOCC2)s1)c1ccccc1Cl,-14,52*!,-4,-2,2,-6%,-3%
Fc1ccccc1N1CCN(C2CCCN(Cc3ccccc3C(F)(F)F)C2)CC1 (stereo not drawn),-9,.,-4,.,-2,3%,21%
O[C@H]1CN(Cc2cccs2)[C@@H](c2ccccc2)C[C@@H]1n1cc(-c2ccc(F)cc2)nn1,.,.,2,.,-8,.,.
CCNC(=O)C1(C)CCCN(C(=O)c2cc3ccccc3s2)C1 (stereo not drawn),.,.,-6,.,-3,.,.
Cc1cc(NC(=O)COc2coc(CN3CCN(c4ccccc4)CC3)cc2=O)no1,.,.,0,.,15,3%,25%
COc1ccccc1CNC(=O)Cn1nc(C)c([N+](=O)[O-])c1C,.,.,-1,.,2,.,.
Cc1cccc(Cn2c(=O)oc3ccc(C)cc32)c1,11,24,-4,31*,3,-8%,-2%
CCn1nccc1NC(=O)c1ccc2sc([C@@H]3O[C@H](CO)[C@H](O)[C@H](O)[C@H]3O)nc2c1,.,.,-11,.,-7,.,.
SMILES,D2 PAM-1,D2 ag-1,D2 PAM-2,D2 antagonist,D2 ag-2,D3 ag,D2 ag-3
Cn1cc(C(F)(F)F)nc1-c1ccc(OCC(O)CNCCOc2ccc(O)c(C(N)=O)c2)cc1 (stereo not drawn),-23,90*,23,72*,?,?,?
OCCN1CCN(CC/C=C2/c3ccccc3CSc3ccccc32)CC1,.,.,-15,.,-7,.,.
COc1ccc2[nH]c3c(c2c1)CCN1C(=O)C(CC(=O)NCc2cccc(C(F)(F)F)c2)C[C@H](C(=O)N2CCCCC2)[C@@]31CCc1ccccc1 (stereo partly drawn),.,.,.,.,-3,.,.
CC(C)OCCCN1C(=O)c2[nH]nc(-c3ccccc3O)c2C1c1cccc(OCc2ccccc2)c1 (stereo not drawn),5,-1,.,.,.,.,.
O=C(NC1CCCCC1)C(c1cccnc1)N(C(=O)c1csnn1)c1ccccc1F (stereo not drawn),-2,1,-8,3,-3,.,.
CCN(CC)C(=O)Cn1cc(C(=O)C(=O)N2CCN(Cc3ccccc3)CC2)c2ccccc21,-22,58*,-9,2,-3,-15%,-7%
COc1ccc(C(C)(O)c2nc(-c3cccc(F)c3)cs2)cc1 (stereo not drawn),.,.,-4,.,-2,.,.
O=C(CN1C(=O)CSc2ccc(S(=O)(=O)N3CCOCC3)cc21)NCCCN1CCOCC1,6,0,-6,9,0,.,.
COc1ccccc1N1CCN(C(=O)CSc2nc3ccccc3nc2Cc2ccc(F)cc2)CC1,0,0,.,.,.,.,.
O=C(NCc1nnc2c(C(F)(F)F)cc(Cl)cn12)C1CCCC1,-2,0,-10,2,0,.,.
O=C(NCCCN1CCN(c2ccccc2F)CC1)Nc1ccccc1[N+](=O)[O-],-25,73*,-17,99*,?,17%,?
O=C(Nc1ccnn1C1CCN(CCCc2ccccc2)CC1)c1ccccc1,-15,17,-7,44*,-1,-4%,5%
O=C(CN1CCN(c2ccc(O)cc2)CC1)Nc1cc(S(=O)(=O)N2CCCC2)ccc1Cl,-17,54*,-3,44*,1,40µM*,?
CC(=O)Nc1ccc(NC(=O)CN2CCN(c3ccccn3)CC2)cc1,-19,82*,11,84*,?,?,?
CN(C)c1ccc2c3c(cccc13)C(=O)N(c1ccccc1)C2=O,-6,8,.,16,.,.,.
CC(OC(=O)c1ccc(-n2cnnn2)cc1)C(=O)Nc1ccccc1[N+](=O)[O-] (stereo not drawn),10,0,23,16,2,11%,25%
COc1ccc(-c2[nH]ncc2CN2CCN(c3ccccn3)CC2)c(OC)c1,-22,69*,5,57*,10,-19%,9%

# Bioassay records (PubChem BioAssay)
